15 sequences from paper PMC7862700, “An all-to-all approach to the identification of sequence-specific readers for epigenetic DNA modifications on cytosine” can be followed below.

Assay in all cases: DAPPL (digital affinity profiling via proximity ligation, sequencing); 10 mM Tris-HCl pH 7.5, 50 mM NaCl, 1 mM DTT, 4% glycerol, room temperature, 30 min; GST-TFs on glutathione beads, 16-mer random dsDNA library, 0.1% formaldehyde crosslink after washing; high values mean tight binding
What all share (details): protein: recombinant; tags: N-terminal GST; dsDNA, one strand shown

For one assay, the target named is T1, ETV2 (Homo sapiens, UniProt O00321 1-342).
T1 sequence: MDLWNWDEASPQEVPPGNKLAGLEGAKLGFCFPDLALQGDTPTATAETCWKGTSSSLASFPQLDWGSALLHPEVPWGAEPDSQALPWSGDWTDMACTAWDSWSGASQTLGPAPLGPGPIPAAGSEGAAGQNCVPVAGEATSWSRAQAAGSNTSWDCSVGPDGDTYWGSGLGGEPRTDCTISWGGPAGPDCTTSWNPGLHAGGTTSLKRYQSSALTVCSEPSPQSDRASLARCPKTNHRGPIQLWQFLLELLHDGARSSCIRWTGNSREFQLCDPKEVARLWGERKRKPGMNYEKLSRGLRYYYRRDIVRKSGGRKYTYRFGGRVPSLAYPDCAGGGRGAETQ
A digest of the protocol: (§1)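 Binding signal is each hexamer's read frequency for a factor divided by its frequency in the tag-only sample. The factors were GST-fused human transcription factors from yeast, captured on glutathione beads, DNA-barcoded and pooled with that sample. Pools were incubated with 200 nmole of a random double-stranded 16-mer DNA library in Tris/NaCl/DTT/glycerol buffer at room temperature for 30 min, then washed, crosslinked with 0.1% formaldehyde, proximity-ligated with BsaI/T4 ligase (1 h, 37 °C), PCR-amplified and sequenced on an Illumina NextSeq500.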

A further assay concerns the target T2, ELF3 (Homo sapiens, UniProt P78545 1-371).
T2 sequence: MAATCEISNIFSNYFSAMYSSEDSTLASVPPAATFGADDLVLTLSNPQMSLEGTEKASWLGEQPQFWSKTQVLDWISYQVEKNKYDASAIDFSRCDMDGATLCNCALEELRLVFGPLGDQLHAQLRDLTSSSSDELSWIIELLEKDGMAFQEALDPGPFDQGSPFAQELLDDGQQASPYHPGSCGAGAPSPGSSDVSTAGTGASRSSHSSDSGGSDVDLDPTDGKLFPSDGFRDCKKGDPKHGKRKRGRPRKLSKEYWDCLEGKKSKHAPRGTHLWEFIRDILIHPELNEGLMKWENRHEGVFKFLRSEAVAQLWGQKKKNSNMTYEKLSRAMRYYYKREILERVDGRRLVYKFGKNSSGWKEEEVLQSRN
A digest of the protocol: as §1

A further assay concerns the target ETV1 (Homo sapiens, UniProt P50549 1-477). A digest of the protocol: as §1
Another assay concerns the target CRX (Homo sapiens, UniProt O43186 1-299). Put shortly: as §1
The target in a further assay is T3, GABPA (Homo sapiens, UniProt Q06546 1-454).
T3 sequence: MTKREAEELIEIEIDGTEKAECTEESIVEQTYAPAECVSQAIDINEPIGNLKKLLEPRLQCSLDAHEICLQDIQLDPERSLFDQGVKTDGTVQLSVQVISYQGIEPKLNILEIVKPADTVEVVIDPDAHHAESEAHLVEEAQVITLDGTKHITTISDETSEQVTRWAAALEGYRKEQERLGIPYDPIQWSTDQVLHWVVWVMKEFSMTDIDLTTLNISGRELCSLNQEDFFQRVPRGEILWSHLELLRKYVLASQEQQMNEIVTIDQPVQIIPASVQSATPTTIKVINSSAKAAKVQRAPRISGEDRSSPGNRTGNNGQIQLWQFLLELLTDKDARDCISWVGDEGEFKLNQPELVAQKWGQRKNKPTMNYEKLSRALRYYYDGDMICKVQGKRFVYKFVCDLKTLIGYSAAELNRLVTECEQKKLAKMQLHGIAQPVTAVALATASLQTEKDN
Put shortly:
as §1

In a further assay the target is T4, ETV7 (Homo sapiens, UniProt Q9Y603 1-341).
T4 sequence: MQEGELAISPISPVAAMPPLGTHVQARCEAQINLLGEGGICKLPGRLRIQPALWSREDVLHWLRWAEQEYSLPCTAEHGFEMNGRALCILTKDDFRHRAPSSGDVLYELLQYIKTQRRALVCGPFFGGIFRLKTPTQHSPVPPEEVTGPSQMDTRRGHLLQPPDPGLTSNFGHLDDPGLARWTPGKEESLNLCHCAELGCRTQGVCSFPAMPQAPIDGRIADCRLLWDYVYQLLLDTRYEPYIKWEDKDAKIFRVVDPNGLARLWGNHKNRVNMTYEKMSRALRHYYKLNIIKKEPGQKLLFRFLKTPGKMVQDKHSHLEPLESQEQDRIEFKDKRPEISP
A digest of the protocol: as §1

The next assay concerns the target T5, ELK3 (Homo sapiens, UniProt P41970 1-407).
T5 sequence: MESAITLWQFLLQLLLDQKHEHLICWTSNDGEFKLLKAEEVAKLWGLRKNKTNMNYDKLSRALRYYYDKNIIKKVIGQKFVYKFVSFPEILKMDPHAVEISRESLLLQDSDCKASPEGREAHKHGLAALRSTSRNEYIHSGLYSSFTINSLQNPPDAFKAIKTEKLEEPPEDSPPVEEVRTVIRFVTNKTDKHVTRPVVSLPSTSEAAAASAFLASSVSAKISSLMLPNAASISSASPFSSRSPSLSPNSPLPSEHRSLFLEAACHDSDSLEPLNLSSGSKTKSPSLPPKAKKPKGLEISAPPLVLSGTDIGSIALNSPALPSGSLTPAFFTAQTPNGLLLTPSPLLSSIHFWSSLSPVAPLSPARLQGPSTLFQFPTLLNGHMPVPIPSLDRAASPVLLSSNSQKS
A digest of the protocol: as §1

The target of a further assay is T6, ERF (Homo sapiens, UniProt P50548 1-548).
T6 sequence: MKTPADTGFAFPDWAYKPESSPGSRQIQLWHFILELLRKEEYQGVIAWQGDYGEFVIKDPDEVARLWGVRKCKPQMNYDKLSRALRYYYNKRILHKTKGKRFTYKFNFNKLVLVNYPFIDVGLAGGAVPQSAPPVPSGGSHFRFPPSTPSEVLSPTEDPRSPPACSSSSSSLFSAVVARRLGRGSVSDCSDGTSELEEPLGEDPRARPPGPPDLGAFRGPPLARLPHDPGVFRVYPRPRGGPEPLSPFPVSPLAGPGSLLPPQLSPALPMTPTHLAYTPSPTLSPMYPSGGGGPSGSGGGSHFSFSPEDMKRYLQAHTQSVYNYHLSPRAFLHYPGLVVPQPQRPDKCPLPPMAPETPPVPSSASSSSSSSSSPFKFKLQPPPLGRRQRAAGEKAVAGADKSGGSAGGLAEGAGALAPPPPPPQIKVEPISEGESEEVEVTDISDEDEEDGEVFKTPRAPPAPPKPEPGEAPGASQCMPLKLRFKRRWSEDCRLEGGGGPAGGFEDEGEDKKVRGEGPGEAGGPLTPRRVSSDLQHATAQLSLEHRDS
A digest of the protocol: as §1

In the next assay the target is T7, ETS2 (Homo sapiens, UniProt P15036 1-469).
T7 sequence: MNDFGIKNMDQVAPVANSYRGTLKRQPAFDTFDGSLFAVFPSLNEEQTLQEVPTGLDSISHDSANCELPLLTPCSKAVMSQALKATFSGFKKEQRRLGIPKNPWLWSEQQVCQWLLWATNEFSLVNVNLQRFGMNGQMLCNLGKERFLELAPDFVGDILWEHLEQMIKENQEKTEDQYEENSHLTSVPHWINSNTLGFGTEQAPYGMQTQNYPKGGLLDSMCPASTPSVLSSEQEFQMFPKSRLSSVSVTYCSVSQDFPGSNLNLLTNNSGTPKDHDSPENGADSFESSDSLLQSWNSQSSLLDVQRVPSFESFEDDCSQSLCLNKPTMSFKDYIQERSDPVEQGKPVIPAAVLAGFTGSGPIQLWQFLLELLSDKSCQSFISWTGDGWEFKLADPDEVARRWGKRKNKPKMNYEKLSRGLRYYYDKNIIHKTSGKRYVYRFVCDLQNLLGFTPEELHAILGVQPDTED
Put shortly: as §1

Chain of ETV1 (P50549 whole entry): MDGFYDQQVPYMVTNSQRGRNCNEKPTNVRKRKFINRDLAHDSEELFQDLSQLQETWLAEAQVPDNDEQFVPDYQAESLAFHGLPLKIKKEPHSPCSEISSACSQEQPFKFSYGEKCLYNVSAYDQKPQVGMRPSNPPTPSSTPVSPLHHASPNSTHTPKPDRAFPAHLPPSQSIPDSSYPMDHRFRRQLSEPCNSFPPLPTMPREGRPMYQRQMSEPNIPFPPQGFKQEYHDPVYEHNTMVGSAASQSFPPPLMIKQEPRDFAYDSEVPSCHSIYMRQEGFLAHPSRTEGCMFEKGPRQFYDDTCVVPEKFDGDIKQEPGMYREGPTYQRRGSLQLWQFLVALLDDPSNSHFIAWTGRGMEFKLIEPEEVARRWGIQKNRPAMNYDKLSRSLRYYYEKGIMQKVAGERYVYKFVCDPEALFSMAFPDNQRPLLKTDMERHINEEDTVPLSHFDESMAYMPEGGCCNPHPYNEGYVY
Chain of CRX (O43186 whole entry): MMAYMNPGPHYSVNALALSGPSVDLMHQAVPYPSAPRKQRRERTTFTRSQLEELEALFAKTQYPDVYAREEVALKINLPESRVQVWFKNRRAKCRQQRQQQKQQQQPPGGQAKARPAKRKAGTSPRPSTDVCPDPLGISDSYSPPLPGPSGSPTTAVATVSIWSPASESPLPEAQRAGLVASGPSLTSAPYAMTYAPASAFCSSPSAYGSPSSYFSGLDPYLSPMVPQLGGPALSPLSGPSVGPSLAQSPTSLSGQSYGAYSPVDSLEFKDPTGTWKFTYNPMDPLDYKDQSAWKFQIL

Take GACCGA: the binding signal with ETV2 is 1.04 fold enrichment (6-mer frequency, TF over GST control).
Take GTCAAA: the binding signal was 1 fold enrichment (6-mer frequency, TF over GST control) with ELF3 and 1 fold enrichment (6-mer frequency, TF over GST control) with ETV1.
For the sequence CTGGGA, in the assay with ETV2, the binding signal is 1.01 fold enrichment (6-mer frequency, TF over GST control).
Regarding GACTTG, in the assay with ELF3, the binding signal is 1.08 fold enrichment (6-mer frequency, TF over GST control).
Regarding TTGGGA, the binding signal in the assay with ETV2 is 1.03 fold enrichment (6-mer frequency, TF over GST control); in the assay with CRX it was 1.04 fold enrichment (6-mer frequency, TF over GST control).
Turning to ACAAGT, in the assay with ELF3, the binding signal is 1 fold enrichment (6-mer frequency, TF over GST control).
Take TGCGTC: the binding signal with GABPA was 1.01 fold enrichment (6-mer frequency, TF over GST control); with ETV2 it was 1.04 fold enrichment (6-mer frequency, TF over GST control); with ELF3 it was 1.03 fold enrichment (6-mer frequency, TF over GST control); with ETV7, 1.04 fold enrichment (6-mer frequency, TF over GST control).
As to TCGTCG, the binding signal in the assay with ETV2 was 1.05 fold enrichment (6-mer frequency, TF over GST control).
Turning to GACCCA, in the assay with ETV2, the binding signal is 1.09 fold enrichment (6-mer frequency, TF over GST control).
Regarding GCGGCA, the binding signal with ELF3 is 1.01 fold enrichment (6-mer frequency, TF over GST control).
Still for that read-out and setting: as for TAGTCA, the figure is 1.07 fold enrichment (6-mer frequency, TF over GST control).
For the sequence CGGACC, in the assay with ETV2, the binding signal is 1.02 fold enrichment (6-mer frequency, TF over GST control).
On to ACCAAG, for which the binding signal with ELF3 was 1.14 fold enrichment (6-mer frequency, TF over GST control).
For the sequence AGGCTA, the binding signal is 1.05 fold enrichment (6-mer frequency, TF over GST control) with ELK3; 1 fold enrichment (6-mer frequency, TF over GST control) with ETV2; 1.19 fold enrichment (6-mer frequency, TF over GST control) with CRX.
On to CCTAGT, for which the binding signal with ELF3 is 1.04 fold enrichment (6-mer frequency, TF over GST control); with ETV1 it was 1.02 fold enrichment (6-mer frequency, TF over GST control); in the assay with ERF, 1 fold enrichment (6-mer frequency, TF over GST control); in the assay with ETS2, 1.06 fold enrichment (6-mer frequency, TF over GST control).
